# Where a name gives a salt, the structure may show the parent alone.
# Tested on: Saccharomyces cerevisiae BY4741 SeMeCo community
# Assay: z-score of subpopulation abundance vs DMSO median, subpopulation auxotrophic for HLM; higher = larger share of this subpopulation than in DMSO controls
# Settings: 10 µM; 24 h; SM minimal medium; subpopulation (auxotrophy): HLM
# Outline: (§1)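 Four plasmids, each restoring a single auxotrophy and encoding a distinct fluorescent protein, were carried by a Saccharomyces cerevisiae BY4741 community. After overnight growth to OD600 1.0 and dilution to 0.3, 70 µl per well was grown for 24 h in minimal SM medium on 384-well plates acoustically predosed with library drugs at 10 µM final. Following paraformaldehyde fixation, automated confocal microscopy was used, with single-auxotroph fluorescent strains defining thresholds and autofluorescence correction. Subpopulation abundance was then scored as a z-score against the vehicle-well median.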
row,Compound,z-score of subpopulation abundance
1,CO/N=C(\C(=O)N[C@@H]1C(=O)N2C(C(=O)O)=C(CSc3nc(C)c(CC(=O)O)s3)CS[C@H]12)c1csc(N)n1 [Cefodizime Sodium],-1.07
2,C[C@H](NCc1ccc(OCc2cccc(F)c2)cc1)C(N)=O [Safinamide Mesylate],0.54
3,Cc1ccnc(NS(=O)(=O)c2ccc(N)cc2)n1 [Sulfamerazine],0.7
4,N=C(N)NS(=O)(=O)c1ccc(N)cc1 [Sulfaguanidine],-1.22
5,C=C[C@H]1CN2CC[C@H]1C[C@@H]2[C@@H](O)c1ccnc2ccc(OC)cc12 [Quinidine sulfate],1.12
6,O=C(Nc1ccc(Oc2ccc(Cl)cc2)c(Cl)c1)c1cc(I)cc(I)c1O [Rafoxanide],0.01
7,COC(=O)Nc1nc2cc(C(=O)c3ccccc3)ccc2[nH]1 [Mebendazole],1.83
8,Nc1nc(N)c2nc(-c3ccccc3)c(N)nc2n1 [Triamterene],2.07
9,CC(=O)N1CCN(c2ccc(OCC3COC(Cn4ccnc4)(c4ccc(Cl)cc4Cl)O3)cc2)CC1 (centres undefined) [Ketoconazole],-0.67
10,Cc1onc(-c2ccccc2)c1C(=O)N[C@@H]1C(=O)N2[C@@H]1SC(C)(C)[C@@H]2C(=O)O [Oxacillin sodium monohydrate],-0.54
11,CC[C@H]1OC(=O)[C@H](C)[C@@H](O[C@H]2C[C@@](C)(OC)[C@@H](O)[C@H](C)O2)[C@H](C)[C@@H](O[C@@H]2O[C@H](C)C[C@H](N(C)C)[C@H]2O)[C@](C)(O)C[C@@H](C)C(=O)[C@H](C)[C@@H](O)[C@]1(C)O [Erythromycin thiocyanate],-0.68
12,CCn1cc(C(=O)O)c(=O)c2cc(F)c(N3CCNC(C)C3)c(F)c21 (centres undefined) [Lomefloxacin HCl],0.25
13,CNS(=O)(=O)CCc1ccc2[nH]cc(C3CCN(C)CC3)c2c1 [Naratriptan HCl],-0.19
14,CO[C@@]1(NC(=O)CSC[C@@H](N)C(=O)O)C(=O)N2C(C(=O)O)=C(CSc3nnnn3C)CS[C@@H]21 [Cefminox Sodium],3.56
15,CNCCCC1c2ccccc2C=Cc2ccccc21 [Protriptyline hydrochloride],-0.07
16,CC1CCc2c(N3CCC(O)CC3)c(F)cc3c(=O)c(C(=O)O)cn1c23 (centres undefined) [Nadifloxacin],0.15
17,C[n+]1ccccc1/C=N/O [Pralidoxime chloride],-0.4
18,Oc1ccc(Cl)c2cccnc12 [Cloxiquine],64
19,N[C@H]1CONC1=O [L-Cycloserine],5.24
20,CCN(CC)CC#CCOC(=O)C(O)(c1ccccc1)C1CCCCC1 (centres undefined) [Oxybutynin chloride],-0.24

# Tested on: Saccharomyces cerevisiae BY4741 SeMeCo community
# Assay: z-score of subpopulation abundance vs DMSO median, subpopulation auxotrophic for HUM; higher = larger share of this subpopulation than in DMSO controls
# Settings: 10 µM; 24 h; SM minimal medium; subpopulation (auxotrophy): HUM
# Outline: as §1
row,Compound,z-score of subpopulation abundance
1,CN[C@@H]1[C@H](O[C@H]2[C@H](O[C@H]3[C@H](O)[C@@H](O)[C@H](NC(=N)N)[C@@H](O)[C@@H]3NC(=N)N)O[C@@H](C)[C@]2(O)CO)O[C@@H](CO)[C@H](O)[C@H]1O [Dihydrostreptomycin sulfate],-0.82
2,C=CCc1ccc(O)c(-c2ccc(O)c(CC=C)c2)c1 [Honokiol],-1.19
3,COCCCN1CCC(NC(=O)c2cc(Cl)c(N)c3c2OCC3)CC1 [Prucalopride],0.36
4,COCC(=O)Nc1cc(Sc2ccccc2)ccc1N=C(NC(=O)OC)NC(=O)OC [Febantel],-0.11
5,Cc1ccsc1/C=C/C1=NCCCN1C [Morantel tartrate],-0.08
6,CCn1cc(C(=O)O)c(=O)c2cc(F)c(N3CCNCC3)cc21 [Norfloxacin],0.46
7,CC[C@H]1OC(=O)C[C@@H](O)[C@H](C)[C@@H](O[C@@H]2O[C@H](C)[C@@H](O[C@H]3C[C@@](C)(O)[C@@H](O)[C@H](C)O3)[C@H](N(C)C)[C@H]2O)[C@@H](CC=O)C[C@@H](C)C(=O)/C=C/C(C)=C/[C@@H]1CO[C@@H]1O[C@H](C)[C@@H](O)[C@@H](OC)[C@H]1OC [Tylosin],1.06
8,COC(=O)C1=C(C)NC(C)=C(C(=O)OC2CCCN(Cc3ccccc3)C2)C1c1cccc([N+](=O)[O-])c1 (centres undefined) [Benidipine HCl],0.12
9,CC1=C[C@H]2C(=O)O[C@H]3C[C@@H](C/C=C(\C)C[C@@H](C)/C=C/C=C4\CO[C@H](/C1=N\O)[C@@]42O)O[C@@]1(CC[C@H](C)[C@@H](C)O1)C3.CC[C@H]1O[C@]2(CC[C@@H]1C)C[C@@H]1C[C@@H](C/C=C(\C)C[C@@H](C)/C=C/C=C3\CO[C@@H]4/C(=N\O)C(C)=C[C@@H](C(=O)O1)[C@]34O)O2 [Milbemycin Oxime],0.03
10,O=C(O)c1cc(O)c2c(c1)[C@H]([C@H]1c3cc(C(=O)O)cc(O)c3C(=O)c3c(O[C@@H]4O[C@H](CO)[C@@H](O)[C@H](O)[C@H]4O)cccc31)c1cccc(O[C@@H]3O[C@H](CO)[C@@H](O)[C@H](O)[C@H]3O)c1C2=O [Sennoside A],-0.7
11,Oc1ccc([C@H]2COc3cc(O)ccc3C2)cc1 [Equol],-0.27
12,COc1ccc2cc(CCC(C)=O)ccc2c1 [Nabumetone],-0.22
13,CO/N=C(\C(=O)N[C@@H]1C(=O)N2C(C(=O)O)=C(CSc3nc(=O)c(O)nn3C)CS[C@H]12)c1csc(N)n1 [Ceftriaxone Sodium Trihydrate],-2.14
14,CO/N=C(\C(=O)N[C@@H]1C(=O)N2C(C(=O)OC(C)OC(C)=O)=C(COC(N)=O)CS[C@H]12)c1ccco1 (some centres undefined) [Cefuroxime axetil],0.05
15,CNCCCN1c2ccccc2CCc2ccccc21 [Desipramine Hydrochloride],0.16
16,CCCCCOc1ccccc1/C(=C\SC)n1ccnc1 [Neticonazole Hydrochloride],6.29
17,CC(C(=O)O)c1ccc2c(c1)[nH]c1ccc(Cl)cc12 (centres undefined) [Carprofen],-2.82
18,CCC(C)n1ncn(-c2ccc(N3CCN(c4ccc(OCC5COC(Cn6cncn6)(c6ccc(Cl)cc6Cl)O5)cc4)CC3)cc2)c1=O (centres undefined) [Itraconazole],9.21
19,C=CCN1CCCC1CNC(=O)c1cc2nn[nH]c2cc1OC (centres undefined) [Alizapride HCl],0
20,CO/N=C(\C(=O)N[C@@H]1C(=O)N2C(C(=O)O)=C(CSc3nc(C)c(CC(=O)O)s3)CS[C@H]12)c1csc(N)n1 [Cefodizime Sodium],-0.09

row,Compound,z-score of subpopulation abundance
1,C[C@H](NCc1ccc(OCc2cccc(F)c2)cc1)C(N)=O [Safinamide Mesylate],0.75
2,Cc1ccnc(NS(=O)(=O)c2ccc(N)cc2)n1 [Sulfamerazine],0.76
3,N=C(N)NS(=O)(=O)c1ccc(N)cc1 [Sulfaguanidine],-1.13
4,C=C[C@H]1CN2CC[C@H]1C[C@@H]2[C@@H](O)c1ccnc2ccc(OC)cc12 [Quinidine sulfate],0.61
5,O=C(Nc1ccc(Oc2ccc(Cl)cc2)c(Cl)c1)c1cc(I)cc(I)c1O [Rafoxanide],0.54
6,COC(=O)Nc1nc2cc(C(=O)c3ccccc3)ccc2[nH]1 [Mebendazole],1.64
7,Nc1nc(N)c2nc(-c3ccccc3)c(N)nc2n1 [Triamterene],-6.05
8,CC(=O)N1CCN(c2ccc(OCC3COC(Cn4ccnc4)(c4ccc(Cl)cc4Cl)O3)cc2)CC1 (centres undefined) [Ketoconazole],0.03
9,Cc1onc(-c2ccccc2)c1C(=O)N[C@@H]1C(=O)N2[C@@H]1SC(C)(C)[C@@H]2C(=O)O [Oxacillin sodium monohydrate],0.65
10,CC[C@H]1OC(=O)[C@H](C)[C@@H](O[C@H]2C[C@@](C)(OC)[C@@H](O)[C@H](C)O2)[C@H](C)[C@@H](O[C@@H]2O[C@H](C)C[C@H](N(C)C)[C@H]2O)[C@](C)(O)C[C@@H](C)C(=O)[C@H](C)[C@@H](O)[C@]1(C)O [Erythromycin thiocyanate],-0.41
11,CCn1cc(C(=O)O)c(=O)c2cc(F)c(N3CCNC(C)C3)c(F)c21 (centres undefined) [Lomefloxacin HCl],0.66
12,CNS(=O)(=O)CCc1ccc2[nH]cc(C3CCN(C)CC3)c2c1 [Naratriptan HCl],-0.27
13,CO[C@@]1(NC(=O)CSC[C@@H](N)C(=O)O)C(=O)N2C(C(=O)O)=C(CSc3nnnn3C)CS[C@@H]21 [Cefminox Sodium],-0.35
14,CNCCCC1c2ccccc2C=Cc2ccccc21 [Protriptyline hydrochloride],0.54
15,CC1CCc2c(N3CCC(O)CC3)c(F)cc3c(=O)c(C(=O)O)cn1c23 (centres undefined) [Nadifloxacin],-0.22
16,C[n+]1ccccc1/C=N/O [Pralidoxime chloride],0.39
17,Oc1ccc(Cl)c2cccnc12 [Cloxiquine],14.5
18,N[C@H]1CONC1=O [L-Cycloserine],1.54
19,CCN(CC)CC#CCOC(=O)C(O)(c1ccccc1)C1CCCCC1 (centres undefined) [Oxybutynin chloride],-0.97
